# Source: PubChem BioAssay (several laboratories)
# SKN-1 inh: blocks SKN-1 activity in C. elegans. 0.49% of 360,000 active. C. elegans VP596 Pgst-4::GFP/RFP ratio, acrylamide-induced, 24 h. AID 624304. inhibition, % at 21.8 µM;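 active = interference check ratio from 0.5 to 1.5 plus GFP to RFP signal ratio inhibition reaching or exceeding a fixed threshold, cut at about 30% in these data, passing the limit was not always enough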
# MEKK2wt PB1 HTS: raises or lowers MEK5 binding to wildtype human MEKK2 PB1 domain; AID 1531; bead flow cytometry, Alexa488-MEK5 binding to MEKK2 WT; actives lie on both sides; binding response (% of control), % at 10 µM; 1.1% of 290,000 active; in the data active = binding response below about 67% or above about 130%
# MEKK2mut PB1 HTS: signal of MEK5 binding to mutant human MEKK2 PB1 domain; bead flow cytometry, Alexa488-MEK5 binding to MEKK2 mutant; percent response, % at 10 µM; 0.35% of 290,000 active; in the data active = percent response above about 24%, passing the limit was not always enough
# CendR NRP1 mod: NRP-1/CendR interaction modulation; O14786; FAM-RPARPAR peptide binding to NRP-1, fluorescence polarization; inhibition, % at 25 µM; 0.85% of 360,000 active; AID 602438;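 active = inhibition or corrected inhibition above about 18%, plus a signal ratio from 0.5 to 1.5, limit read from the data, passing the limit was not always enough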
# MEKK3 PB1 HTS: modulators (inhibitors or enhancers) of MEK5 binding to human MEKK3 PB1 domain; Q99759; bead-based flow cytometry, Alexa488-MEK5 binding to MEKK3; actives lie on both sides; 0 = blocked by unlabeled MEK5, 100 = vehicle; binding response (% of control), % at 10 µM; 1.4% of 290,000 active;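 active = binding response more than 3 SD above or below the average of its plate-row segment, actives on both sides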;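 note: Alexa488 bead fluorescence after subtracting the streptavidin-only scavenger bead signal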
# Hits are given with their value; – = inactive; · = no result shown; [ ] = remark or other dose. Shown are actives, neighbours in structure and some others; about 3.2% of the full set was active somewhere.
SMILES,SKN-1 inh,MEKK2wt PB1 HTS,MEKK2mut PB1 HTS,CendR NRP1 mod,MEKK3 PB1 HTS
COc1ccc(C2CC(c3cccs3)=NN2C(=O)CCCC(=O)O)cc1OC (stereo not drawn),–,·,·,–,·
Cc1snc(S(=O)(=O)/C(C#N)=N/Nc2cccc(C(F)(F)F)c2)c1C#N,–,–,–,27,–
Cc1[nH]c2ccc(C(=O)NCCN3CCCCCC3)cc2c1C,–,135,–,–,–
COc1cc(C(=O)NCCC(=O)NCCN2CCOCC2)cc(OC)c1OC,–,–,–,–,–
O=S(=O)(c1ccc(N2CCN(c3ccc(F)cc3)CC2)cc1)N1CCCC1,–,–,–,–,–
CC(=O)NCc1ccc(S(=O)(=O)N/N=C/c2ccccc2)cc1,–,–,–,–,–
COCCCNC1=C(C#N)C(=O)NC2(CCCC2)S1,–,·,·,–,·
O=C(COC(=O)C12CC3CC(CC(C3)C1)C2)Nc1nc2c(F)c(F)c(F)cc2s1,–,–,–,31,–
CCOC(=O)N1CCN(c2ncnc3c2cnn3-c2ccc(OC)cc2)CC1,48,·,·,–,·
COc1cccc(N2CCN(c3ncnc4c3[nH]c3ccc(F)cc34)CC2C)c1 (stereo not drawn),–,164.0,–,–,–
N#CC1=C(N)NC(SCc2ccc(Cl)cc2)=C(C#N)C12CCCCC2,–,–,–,29.1,–
NC(=O)CC(NC(=O)c1cccc(Br)c1)c1ccc(N2CCCCCC2)c([N+](=O)[O-])c1 (stereo not drawn),–,–,–,–,–
CN1CCN(S(=O)(=O)c2ccc(NC(=O)c3ccccc3Cl)cc2)CC1,–,–,–,–,–
CCCSC1=C(C#N)C(c2ccc(OC)cc2)C2=C(CC(C)(C)CC2=O)N1 (stereo not drawn),–,–,–,–,–
CCOc1ccc(OCCC(=O)OCC(=O)c2c(N)n(CC(C)C)c(=O)n(C)c2=O)cc1,–,·,·,–,·
Cc1ccc(S(=O)(=O)Cc2cc(F)c([N+](=O)[O-])cc2[N+](=O)[O-])cc1,–,–,–,–,–
O=C(O)CCN1C(=O)C2C3CC(C2C1=O)C1C(c2ccccc2)c2sc(=O)[nH]c2SC31 (stereo not drawn),–,–,–,–,–
Cc1ccc(N2C(=O)C(Cl)=C(N3CCN(C)CC3)C2=O)c(C)c1,–,–,–,32,–
COc1ccc(C(=O)c2oc3ccc(OC)cc3c2N)cc1,43.8,–,–,–,–
COc1ccc2c(c1)SCCC2=O,–,–,–,–,–
COc1ccc(C2=CC(c3ccc(F)cc3)n3nnnc3N2)cc1 (stereo not drawn),–,·,·,35,·
CC1CCCCN1S(=O)(=O)c1ccc(N(C(=O)c2cnccn2)C(C(=O)NC2CCCCC2)c2cccs2)cc1 (stereo not drawn),–,–,–,28,–
COc1cccc(Nc2nc(Nc3ccc(Cl)c(C(=O)O)c3)nc(C)c2[N+](=O)[O-])c1,–,·,·,–,·
Cc1cc(C(=O)NC(C)C2CCCO2)cs1 (stereo not drawn),–,–,–,44,–
Cc1cccc(C)c1NC(=O)C1(C)CN(S(C)(=O)=O)CC(=O)N1CCc1c[nH]c2ccccc12 (stereo not drawn),–,·,·,–,·
SMILES,SKN-1 inh,MEKK2wt PB1 HTS,MEKK2mut PB1 HTS,CendR NRP1 mod,MEKK3 PB1 HTS
COc1cccc(N2CC(O)=C(c3ccccc3)C2=N)c1,35,·,·,–,·
CCCCn1c(N)c(N(CCOC)C(=O)c2cccc(-n3cnnn3)c2)c(=O)[nH]c1=O,–,·,·,–,·
O=C(/C=C/Nc1ccc(Oc2ccccc2)cc1)c1ccco1,81.9,–,–,–,–
COCCn1cc(C(=O)NCc2cccs2)c2c3ccccc3n(C)c2c1=O,41.0,–,–,–,–
N#CCC(=O)Nc1ccc(C(=O)OCC(=O)NC(=O)Cc2ccccc2)cc1,–,·,·,–,·
O=C(c1ccc(C#Cc2ccccc2)o1)N1CCN(c2ccccn2)CC1,–,–,–,40.3,–
CCn1ncc(C2=NOC(C(=O)Nc3ccc(C)cc3)C2)c1C (stereo not drawn),–,–,–,–,–
O=C(COC(=O)c1cc(Cl)ccc1O)NCCC1=CCCCC1,–,·,·,20,·
Cc1ccc(S(=O)(=O)N(C)Cc2ccc(C(=O)N/N=C/c3ccc(OC(F)F)cc3OC(F)F)cc2)cc1,–,–,–,31,–
COc1ccc(C2N=C(c3ccccc3)NO2)cc1OC (stereo not drawn),–,–,–,–,–
CC1(C(=O)NS(=O)(=O)c2cccc(F)c2)CCN1C(=O)c1ccccc1 (stereo not drawn),–,·,·,–,·
CCCn1c(N2CCN(C(=O)Nc3ccccc3)CC2)nc2ccccc21,–,–,–,–,–
CSc1ncccc1C(=O)OCC(=O)N1CCc2ccccc21,–,·,·,–,·
COc1ccc(NC(=O)CNc2ccccc2C(C)=O)cc1S(=O)(=O)N1CCOCC1,–,·,·,–,·
CC(C)[C@@H](CO)NS(=O)(=O)c1ccc(Br)cc1F,–,·,·,–,·
COc1ccc(C2=CC(=O)CCC2)cc1,–,–,–,40,–
COc1cc(CNc2nnnn2C)cc(OC)c1OC,–,–,–,–,–
CCC1=Nc2cc(C(=O)NCCN3CCCC3)ccc2Sc2ccccc21,–,135,–,–,–
COc1ccc(NC(=O)Nc2ccc(Br)cn2)cc1,–,–,–,24.3,–
CC[C@]12c3[nH]c4ccc(Cl)cc4c3CCN1C(=O)[C@@H](CC(=O)NC/C=C(\C)CCC=C(C)C)C[C@@H]2C(=O)N1CCN(C(=O)C2CC2)CC1,–,·,·,–,·
COc1cccc(OC)c1C(=O)OCC(=O)N(c1ccccc1)C1CCCCC1,–,·,·,–,·
Cc1c(C(=O)Nc2ccc(OC(F)(F)F)cc2)sc2nc3n(c(=O)c12)CCC3,–,–,–,43.7,–
CC(C)NC(=O)N(C)C[C@H]1Oc2ccc(NC(=O)Nc3ccccc3)cc2C(=O)N([C@H](C)CO)C[C@@H]1C,–,·,·,34,·
COc1ccc(-c2cn(CCO)c(-c3ccc(Cl)nc3)n2)cc1,–,·,·,18,·
CCN(CC)S(=O)(=O)c1cc(NC(=O)COC(=O)CCC(=O)c2cccs2)ccc1C,–,–,–,26,–
SMILES,SKN-1 inh,MEKK2wt PB1 HTS,MEKK2mut PB1 HTS,CendR NRP1 mod,MEKK3 PB1 HTS
COc1ccc(CCCNC(=O)C2(C)Cc3c(-c4ccc5c(c4)OCO5)ccnc3O2)cc1 (stereo not drawn),–,·,·,–,·
CCCCCCCCN1C(=O)[C@H](CC(=O)N2CCN(C(=O)c3ccco3)CC2)C[C@@]2(C(=O)OC)CCCCC=C12,–,·,·,–,·
CC(C)C[C@H](NC(=O)OC(C)(C)C)c1nnc(SCc2cccc(F)c2)o1,–,–,–,44,–
COc1ccccc1NC(=O)N(Cc1ccco1)Cc1cc2cccc(C)c2[nH]c1=O,–,–,–,26,–
COc1ccc(Nc2nccc(-c3cccc(N)c3)n2)cc1,–,–,–,20,–
O=C(Nc1ccccc1F)C1CCN(C(=O)NC2CCCCC2)CC1,–,–,–,–,–
